Screening data as filed in PubChem BioAssay.
POLH inh – DNA polymerase eta (human) inhibition; Q9Y253; recombinant Pol eta, fluorescent DNA replication assay; Potency, µM (top dose mostly 114 µM), actives largely listed as inhibitors; 390,000 tested, 1.2% active; AID 588591
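Fluorescent replication assay: 50 nM final substrate added after a 15 min room-temperature compound preincubation with 10 nM enzyme. Signal taken at 0 min and again at 10 min.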
Pol iota inh – blocks human DNA polymerase iota activity. Q9UNA4. Pol iota fluorescent replication assay, 10 min. Potency, µM (top dose mostly 115 µM), hits mostly inhibitors. 390,000 tested, 1% active
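Pol iota at 10 nM preincubated 15 min with compounds at room temperature; reaction started with fluorescent substrate, 50 nM final. Fluorescence read kinetically at 0 and 10 min; buffer-only wells as negative control.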
WRN inhibitor – blocks human WRN helicase | Q14191 | WRN helicase unwinding, fluorescent forked duplex, kinetic | Potency, µM (highest dose often 114 µM), actives largely listed as inhibitors | 360,000 tested, 0.46% active; also: nearly all actives have a fitted effect of over 55% in size
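Kinetic fluorescence helicase assay: unwinding of a quenched forked DNA duplex (100 nM final) with 2 mM ATP final raises red fluorescence (525/598 nm). Compounds sat 15 min at room temperature with 20 nM WRN beforehand.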
Pol kappa inh – inhibitors of human DNA polymerase kappa. Q9UBT6. purified Pol kappa, fluorescent DNA synthesis assay, 10 min. Potency, µM (top dose mostly 107 µM), usual class: inhibitors. 400,000 tested, 0.53% active. AID 588579
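Readout: fluorescence, taken kinetically at 0 and 10 min. Conditions: 10 nM Pol kappa, 15 min RT compound preincubation, 50 nM substrate final. Controls: enzyme-free buffer wells.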
FEN1 inhibitor – inhibitors of human flap endonuclease 1 | P39748 | Recombinant FEN1 flap cleavage, fluorescence, 15 min | Potency, µM (doses to about 114 µM), hits mostly inhibitors | 390,000 tested, 0.35% active | AID 588795; also: nearly all actives have a fitted effect of over 65% in size
Target sequence (P39748 whole entry, looked up): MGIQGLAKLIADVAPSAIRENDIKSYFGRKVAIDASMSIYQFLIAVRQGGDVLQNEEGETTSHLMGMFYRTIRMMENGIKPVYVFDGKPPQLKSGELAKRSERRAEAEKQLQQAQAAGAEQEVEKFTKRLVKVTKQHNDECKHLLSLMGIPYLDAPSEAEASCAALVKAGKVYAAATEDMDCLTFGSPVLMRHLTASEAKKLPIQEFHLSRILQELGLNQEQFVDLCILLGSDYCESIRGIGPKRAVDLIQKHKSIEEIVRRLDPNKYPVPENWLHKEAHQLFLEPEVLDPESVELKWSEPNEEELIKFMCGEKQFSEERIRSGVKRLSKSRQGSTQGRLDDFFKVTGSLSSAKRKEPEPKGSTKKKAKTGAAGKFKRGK
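Read-out was taken twice, immediately and after 15 min, following addition of 50 nM substrate to 10 nM FEN1 that had sat with test compound for 15 min at room temperature. Curves came from a four-parameter Hill model.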
POLB inh – blocks human DNA polymerase beta activity; P06746; 340,000 tested, 1.3% active; AID 485314; Pol beta primer extension/strand displacement, fluorescence kinetic; Potency, µM (doses to about 114 µM), most hits filed as inhibitors
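Curves were derived by four-parameter Hill fits of normalized qHTS data. The kinetic fluorescent primer-extension read was taken at 0 and 10 min after 50 nM substrate, following a 15 min room-temperature preincubation of 10 nM enzyme with compounds.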
Numbers stand for hits; . = inactive; ? = inconclusive; / = no result given; ! = not confirmed by another sample; [ ] = dose if it differs, or a comment. Rows were chosen to be rich in hits. Some 2.4% of all compounds tested hit in one or more screens of this group. Calls follow the shape of the dose curve; as a rule, active = well fitted curve in the direction sought with a large enough effect; inconclusive = small, poorly fitted or top-dose-only effect, or another doubt; inactive = no such curve, though single readings can be large; an effect the other way counts as inactive or inconclusive.

SMILES | POLH inh | Pol iota inh | WRN inhibitor | Pol kappa inh | FEN1 inhibitor | POLB inh
CC[C@H](CO)NC(=O)[C@H]1C=C2c3cccc4[nH]cc(c34)C[C@@H]2N(C)C1 | / | / | / | .[12 µM] | / | /
COc1ccc(N2C(=O)NC(=O)/C(=C/c3cccc(OC(=O)c4cccs4)c3)C2=O)cc1Cl | . | . | ? | . | . | .
N#Cc1ccc(CN2CCC3(CC2)CCN(C(=O)Oc2ccccc2)CC3)cc1 | / | / | / | . | / | /
COc1ccc(C(=O)NCCn2cc(SC(C)c3ccccc3)c3ccccc32)cc1OC (centres undefined) | . | . | / | . | ? | .
CCn1c(C)c(C(=O)Nc2ccc(OC)cc2)c2cc(OC)ccc21 | . | . | . | . | . | .
Cc1ccc(N2C(=O)NC(=O)/C(=C/c3ccc(OC(=O)c4cccs4)cc3)C2=O)cc1 | . | . | 50µM | . | . | .
CCCCC/C=C\C/C=C\C/C=C\C/C=C\CCCC(=O)NCc1ccoc1 | / | / | / | 7.9µM | / | /
N#Cc1ccc(CN2CC[C@@]3(CCCN(C(=O)Oc4ccccc4)C3)C2)cc1 | / | / | / | . | / | /
O=C1NC(=O)N(CCc2ccc(F)cc2)C(=O)/C1=C\C=C\c1ccccc1 | . | 3.2µM | . | . | . | .
Cc1cc(C)cc(N2C(=O)NC(=O)/C(=C/c3cccn3-c3ccc(Cl)cc3)C2=O)c1 | 79µM | ? | .[11.6 µM] | . | . | .
c1cc(CN2CCCC3(CCNCC3)C2)ccn1 | / | / | / | . | / | /
CCOC(=O)c1ccc(N=Cc2c(O)n(-c3ccccc3F)c(=S)[nH]c2=O)cc1 | . | ? | 79µM | . | ? | .
C[C@@H](NC(=O)[C@@H](N)Cc1ccc(O)cc1)C(=O)NCC(=O)N(C)[C@@H](Cc1ccccc1)C(=O)NCCO | / | / | / | . | / | /
CCOc1cc(C=C2C(=O)NC(=O)NC2=O)ccc1OS(=O)(=O)c1ccccc1 | . | . | 45µM | . | . | .
CC(C)C[C@H]1C(=O)N2CCC[C@H]2[C@]2(O)O[C@](NC(=O)[C@@H]3C=C4c5cccc6[nH]cc(c56)C[C@H]4N(C)C3)(C(C)C)C(=O)N12 | . | 11µM | . | . | ? | /
CCCCC/C=C\C/C=C\C/C=C\C/C=C\CCCC(=O)NCCCC(=O)O | / | / | / | 14µM | / | /
CC1(C)OC(c2ccccc2)=C/C(=C/C=C2C(=O)NC(=O)NC2=O)O1 | ? | ? | ? | . | . | 14µM
N=C(N)c1ccc(CS(=O)(=O)F)cc1 | / | / | / | . | / | /
O=S(=O)(Nc1c(O)ccc2ccccc12)c1ccc(F)cc1 | . | ? | 50µM | . | ? | /
CN1C(=O)C(=Cc2ccccc2OCCOc2ccc([N+](=O)[O-])cc2)C(=O)N(C)C1=O | . | ? | . | . | . | .
CN(C)CCO | / | / | / | . | / | /
N=C(N)c1ccc(-c2ccc(-c3ccc(C(=N)N)cc3)o2)cc1 | / | 10µM | / | 13µM | 40µM | /
CC(=O)Oc1c2c(c(CC=C(C)C)c3c1C(=O)C1=CC4CC5C(C)(C)OC(C/C=C(\C)C(=O)O)(C4=O)[C@]15O3)OC(C)(CCC=C(C)C)C=C2 (some centres undefined) | / | / | / | 25µM | / | /
CCN(c1ccc(C)cc1C)S(=O)(=O)c1nnc(NC(=O)c2ccco2)s1 | 79µM | ? | . | . | . | .
CCCCC/C=C\C/C=C\C/C=C\C/C=C\CCCC(=O)NCC(=O)O | 0.5µM | 2.2µM | / | 7.5µM! | ? | 1.4µM
SMILES | POLH inh | Pol iota inh | WRN inhibitor | Pol kappa inh | FEN1 inhibitor | POLB inh
N#Cc1cc2c(nc1SCC(=O)Nc1cccc(F)c1)C1CCN2CC1 | . | . | / | . | . | .
N#CC1=C(N)Oc2n[nH]c(-c3cccs3)c2C1c1ccco1 (centres undefined) | ? | 13µM | . | . | . | .
C[C@@H](Cc1cccc(C(F)(F)F)c1)NCCCc1ccccc1 | / | / | / | .[19.4 µM] | / | /
O=C1OC(=O)C2C3CCC(O3)C12 (centres undefined) | . | . | / | ? | / | .
CCCCC/C=C\C/C=C\C/C=C\C/C=C\CCCC(=O)Nc1ccc(O)cc1 | / | / | / | .[19.4 µM] | / | .
O=C(CO)[C@@H](O)C(O)[C@@H](O)CO (some centres undefined) | / | / | / | . | / | /
O=C(Nc1ccc(Br)cc1C(=O)O)c1ccc2c(c1)C(=O)N(Cc1ccccc1)C2=O | 28µM | . | ? | . | ? | .
Cc1cc([C@@H]2CCCN2C)on1 | / | / | / | . | / | /
O=C1NC(=O)C(=Cc2ccc(OCCOc3ccc([N+](=O)[O-])cc3)cc2)C(=O)N1 | 79µM | ? | .[11.6 µM] | . | ? | ?
COc1ccc(/C(=N/OC(C)=O)c2nccc3cc(OC)c(OC)cc23)cc1OC | . | . | . | . | . | .
N#CC1=C(N)Oc2n[nH]c(-c3cccs3)c2C1c1ccsc1 (centres undefined) | ? | . | ? | . | . | ?
COC(=O)C1=C(C(=O)OC)SC2(S1)C(C(=O)OC)=C(C(=O)OC)Sc1c2ssc1=O | . | . | 13µM | . | . | /
COC[C@H]1OC(=O)c2coc3c2[C@@]1(C)C1=C(C3=O)[C@@H]2CCC(=O)[C@@]2(C)C[C@H]1OC(C)=O | . | 89µM | ? | . | . | /
O=C1NC(=O)C(=Cc2cccc(OCCOc3ccccc3)c2)C(=O)N1 | . | ? | . | . | . | .
C#Cc1cccc2c1c(C(=O)c1ccc(Cn3c(C)nc4cnccc43)c(F)c1)cn2C(=O)N(C)C | / | / | / | . | / | /
CC[N+](C)(CC)CCOC(=O)C(O)(c1ccccc1)c1ccccc1 | / | / | / | .[19.4 µM] | / | /
COc1ccc(CC(=O)NC(=S)NNC(=O)COc2c(C)cccc2C)cc1 | . | . | ? | . | . | .
CC/C(CC(c1ccccc1)c1c(O)c2ccccc2oc1=O)=N\NC(N)=S (centres undefined) | 28µM | ? | . | ? | . | ?
Cc1ccc(C=C2C(Cl)=C(Cl)C(Cl)=C2Cl)cc1 | 11µM | 2.8µM | 45µM | 16µM | ? | 4µM
CN(C)c1c([N+](=O)[O-])cc(N2C(=O)C=CC2=O)cc1[N+](=O)[O-] | . | ? | 35µM | . | . | /
CCC(=O)Nc1ccccc1 | . | . | . | . | . | .
CCCCC[C@@H](/C=C/C=C\C/C=C\C/C=C\CCCC(=O)O)OO | / | / | / | .[19.4 µM] | / | /
COC(=O)C1=C(c2ccc3ccccc3c2)C[C@@H]2CC[C@H]1N2C(=O)NCc1ccco1 | 35µM | . | .[11.6 µM] | ? | . | /
O=[N+]([O-])c1cc(O)c(O)c([N+](=O)[O-])c1 | ? | ? | . | 16µM! | . | .
